The values below come from PubChem BioAssay (NCATS).

Inconclusive results are not listed. A number with no mark means an inactive call. Calls follow the shape of the dose curve; as a rule, active = well fitted inhibition curve with a large enough effect; inconclusive = small, poorly fitted or top-dose-only effect; inactive = flat fitted curve, though single readings scatter.
% is scaled to controls: 0 for no effect and ±100 for the full control effect.

The assay can be described thus: Drug repurposing screens with cells derived from glioblastoma tumor samples (AID 1345199). Also: nearly all actives have a fitted effect of over 40% in size. The conditions noted are these: GBM patient neurospheres viability, ATP luminescence, 48 h; at 45.9 µM (top of the series); tumour line B. In short, it runs like this: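 Primary testing used CD133+ neurospheres from four GBM patients, seven concentrations, 48 h exposure and ATP-based viability; confirmation added three slower-growing patient lines.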
Regarding `N[C@H](CO)C(=O)O`, the activity, negative = cell killing was 4.31%.
As to `CC(=O)Oc1ccc(C(c2ccc(OC(C)=O)cc2)c2ccccn2)cc1`, the activity, negative = cell killing was -5.88%.
The figure for `CN(C)/N=N/c1nc[nH]c1C(N)=O` is -24.8%.
To `CC1(C)CCC(NC(=O)[C@@H](N)CCC(=O)O)CC1` belongs -9.8%.
As to `O=C1CCC(c2ccc(-n3ccnc3)cc2)=NN1`, the activity, negative = cell killing was -6.09%.
The figure for `Nc1cc(Cl)c(NC2=NCCN2)c(Cl)c1` is -8.4%; for `CCC(NC(C)C)C(O)c1ccc(O)c(O)c1` (stereo not given) it is -1.77%; for `C[N+]1(CCCCC[N+]2(C)CCCC2)CCCC1` it is 0.364%.
The figure for `CC(C)C[C@H]1C(=O)N2CCC[C@H]2[C@]2(O)O[C@](NC(=O)[C@@H]3C=C4c5cccc6[nH]c(Br)c(c56)C[C@H]4N(C)C3)(C(C)C)C(=O)N12` is -7.46%; for `N[C@@H](Cc1cnc[nH]1)C(=O)O` it is -11.3%.
As to `CCCC1O[C@@H]2C[C@H]3[C@@H]4CCC5=CC(=O)C=C[C@]5(C)[C@H]4[C@@H](O)C[C@]3(C)[C@]2(C(=O)CO)O1` (stereo not given in full), the activity, negative = cell killing was -17.2%.
As for `COC(=O)[C@H]1[C@H]2C[C@H]3c4[nH]c5ccccc5c4CCN3C[C@H]2CC[C@@H]1O`, the activity, negative = cell killing was -4.34%.
The figure for `CC(C)COC(=O)OCN1C(=O)CN(CCN2CC(=O)N(COC(=O)OCC(C)C)C(=O)C2)CC1=O` is -7.7%; for `COc1cc(-c2ccc(=O)[nH]n2)ccc1OC(F)F` it is -9.45%; for `C[C@@H]1C(=O)NC2=Nc3cccc(Cl)c3CN21` it is -5.98%.
